A selection: hits, their analogues and other compounds. The true share with any hit is near 3.9%.
CCHF vOTU inh = CCHFV vOTU protease inhibition. inhibition, % at 11.5 µM. 370,000 tested, 0.55% active. Pep-AMC fluorescence. AID 651958; note: 0% = vehicle wells with enzyme and 100% = no enzyme wells
Mtb FBA inh = inhibits M. tuberculosis FBA enzyme. P9WQA3. purified M. tuberculosis FBA, fluorescence read-out. inhibition, % at 1 µM. 360,000 tested, 2.3% active; in the data active = inhibition above about 27%;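 note: 0% = vehicle and 100% = reference inhibitor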
Target sequence (P9WQA3 whole entry, looked up): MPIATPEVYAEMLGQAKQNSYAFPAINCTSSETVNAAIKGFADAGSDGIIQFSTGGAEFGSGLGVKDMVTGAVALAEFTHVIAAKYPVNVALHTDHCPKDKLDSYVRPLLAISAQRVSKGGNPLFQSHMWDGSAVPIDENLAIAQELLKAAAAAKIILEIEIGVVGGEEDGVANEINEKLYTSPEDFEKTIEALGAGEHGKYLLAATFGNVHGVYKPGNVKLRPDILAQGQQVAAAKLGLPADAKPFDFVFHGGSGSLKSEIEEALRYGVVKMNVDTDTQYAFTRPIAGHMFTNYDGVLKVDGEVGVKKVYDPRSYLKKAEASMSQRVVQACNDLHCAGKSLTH
GDH-TPI inh = GDH-TPI coupled enzyme inhibition counter-screen; GDH-TPI coupled enzyme counterscreen, NADH absorbance; inhibition, % at 4.8 µM; 360,000 tested, 1.2% active; AID 588335;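 note: 0% = DMSO wells and 100% = wells lacking the enzyme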
BH1578 lux ind = quorum light induction in luxS cqsA deficient V. cholerae; V. cholerae BH1578 lux reporter, luminescence, 6 h; activation, % at 18.7 µM; 350,000 tested, 0.16% active; AID 588436; in the data active = activation mostly above about 9.7%, no sharp cut-off
* = called active by the depositor; i = inactive; nt = no result given; + = active, no number. Cut-off read from the data, not from the text of the source, unless noted: active = inhibition above about 30%; inactive = the rest.

SMILES	CCHF vOTU inh	Mtb FBA inh	GDH-TPI inh	BH1578 lux ind
C=CCn1c(O)c(N=NC(=O)OC(C)(C)C)c2ccccc21	-8.7	0.0	4.4	20.8
O=C(CCC(=O)N(CC(=O)NC1CCCCC1)c1ccc(F)cc1)Nc1ccccn1	2.7	-1.0	2.7	-0.8
Cc1c(C)c2ccc(OCC(=O)N3CCC[C@@H]3C(=O)O)c(C)c2oc1=O	-35.4	128.9*	7.6	-0.5
CC(NC(=O)COC(=O)C1CCN(c2ccc(C(F)(F)F)cn2)CC1)c1ccccc1 (stereo not drawn)	18.0	4.5	15.0	-0.8
CN(CCO)c1ccc(C=NNc2ccc([N+](=O)[O-])cc2S(=O)(=O)Nc2ccccc2C(=O)O)cc1	19.1	-19.1	32.7*	i
COc1ccc(-c2cc(C(=O)O)sc2C)cc1	19.3	1.6	1.2	5.2
Cc1ccc(-n2nc3c4c(cccc4c2=O)-c2ccccc2-3)cc1	-1.0	2.1	32.7*	i
O=C(/C=C/c1ccccc1O)c1ccco1	-10.5	-3.5	33.1*	i
O=c1c2c(nc3c(-c4cccc5ccccc45)c[nH]n13)CCC2	-3.9	129.4*	4.9	i
COc1ccc(C2/C(=C(/O)c3ccccc3)C(=O)C(=O)N2c2ccccn2)c(OC)c1 (stereo not drawn)	5.3	0.6	30.6*	-0.4
Cc1ccc(S(=O)(=O)NC(C(=O)Oc2ccc3c(C)c(Cl)c(=O)oc3c2)c2ccccc2)cc1 (stereo not drawn)	-349.5	+	6.7	i
O=C(CSc1nnc(-c2ccncc2)o1)Nc1nncs1	5.4	0.1	-1.5	-0.1
CCc1ccc(NC(=O)c2cc(Br)ccc2Br)cc1	-0.2	nt	nt	nt
Cc1ccc2nc(-c3ccc(N4C(=NC(=O)CCC(=O)O)SC5CS(=O)(=O)CC54)cc3)sc2c1 (stereo not drawn)	nt	66.1*	11.0	-0.6
Cc1ncc(CO)c(CNc2ccc(-c3nc4ccccc4[nH]3)cc2)c1O	-8.0	13.5	41.9*	-1.2
O=[N+]([O-])c1ccc(-c2nc3ccc([N+](=O)[O-])cc3[nH]2)cc1	3.4	1.5	31.2*	1.3
CCc1n[nH]c(=S)n1/N=C/c1ccc(N(CC)CC)cc1	1.1	-5.4	47.6*	-3.3
CCCCC[C@@H]1C=C(C(=O)O)[C@H](c2ccc(CC)cc2)N1S(=O)(=O)c1ccc(C)cc1	2.3	3.0	4.2	0.0
c1ccc2c(-c3nc4ncccc4o3)cccc2c1	-205.4	+	-1.6	-0.2
O=C(c1ccco1)N1CCN(C(=O)c2cc3c(s2)-c2ccccc2OC3)CC1	-192.3	112.5*	15.0	-0.2
Cn1nnnc1SCC(=O)c1c(N)n(C)c(=O)n(C)c1=O	0.8	8.6	-8.3	i
CCn1c(NCCO)nc2c(c1=O)C(C)(CC)Cc1ccccc1-2 (stereo not drawn)	-151.9	158.9*	19.0	-0.3
CCN(CC)S(=O)(=O)c1ccc(N/N=C/c2ccc(O)cc2O)nc1	15.5	-2.4	39.8*	-0.3
O=C(c1ccc(Cl)cc1)N1N=CCC1(O)c1ccc(Cl)cc1 (stereo not drawn)	24.1	0.5	-2.8	0.5
COc1ccc(C(=O)Nc2nnc(-c3ccco3)s2)cc1	-11.2	11.7	45.8*	-0.7
SMILES	CCHF vOTU inh	Mtb FBA inh	GDH-TPI inh	BH1578 lux ind
Cc1cc(-c2nnc(SCC(=O)Nc3ccc(F)c(F)c3)n2N)n[nH]1	2.0	-0.1	-7.9	-0.6
Cc1ccc(-c2csc3nc[nH]c(=S)c23)cc1	10.3	1.1	15.0	-0.2
CCOC(=O)C1=C(N)Oc2cc(O)ccc2C1c1ccc(F)cc1F (stereo not drawn)	13.6	8.6	6.0	3.8
CC(=O)c1ccc(N2CCN(C(=O)CCCc3nc4ccccc4s3)CC2)cc1	1.8	1.1	31.9*	-0.2
COCCCNC(=S)N/N=C/c1ccc(N(C)C)cc1	-45.3	48.1*	14.8	i
COCCSc1nc2sc3c(c2c(=O)n1-c1ccccc1)CCN(C)C3	nt	13.5	31.4*	i
COc1cccc(/C=N/Nc2ncnc(Cl)c2N)c1O	17.0	-4.2	31.6*	6.9
CC(=O)N1CCc2cc(S(=O)(=O)NC3CCN(C(=O)C(C)(C)C)CC3)ccc21	-1.5	nt	nt	nt
Oc1cccc(/C=N/Nc2ncnc3c2ncn3Cc2ccccc2)c1	27.5	2.0	36.7*	0.7
Cc1ccc2nc(N3C(=O)CNC3=S)sc2c1	-0.9	-0.5	20.7	-0.6
COc1cccc(/C=N/Nc2nn3cnnc3c3ccccc23)c1	7.6	0.6	23.4	0.3
FC(F)(F)c1cc(Cl)c2nc(-c3ccccc3)c(Cc3cccc(Cl)c3)n2c1	30.7*	nt	nt	nt
C=CCc1cc(/C=N/n2cnnc2)cc(OCC)c1O	4.7	-1.0	12.8	-1.7
Cc1ccc(S(=O)(=O)NC(=O)C2(C)CCN2C(=O)Cc2ccc(C(C)(C)C)cc2)nc1 (stereo not drawn)	-3.2	-2.1	-0.9	-0.1
O=C(NCc1cccnc1)OC1CC2CC1[C@H]1CCCCN1C2=O (stereo partly drawn)	3.2	nt	nt	nt
O=c1n(-c2ccccc2)c(=O)n2n1CC(O)C2	2.3	-0.2	-1.2	-0.4
COc1ccccc1N1C(=O)S/C(=C\c2cc(C)n(C)c2C)C1=O	8.3	-4.0	10.4	0.3
CCc1cc2c(=O)c(-c3cnn(-c4ccccc4)c3)coc2c(CN2CCOCC2)c1O	2.3	10.4	1.8	-0.2
CCN(CC)c1ccc(C(=O)OCC(=O)NCC2CCCO2)cc1 (stereo not drawn)	12.5	-0.3	31.8*	-0.3
CCn1cc(-c2cc(C(=O)O)c3ccccc3n2)c(C)n1	-59.0	130.2*	8.4	-0.3
O=C(CN(C(=O)c1csnn1)c1ccc(F)c(Cl)c1)NC1CCCCC1	9.2	-0.6	-11.7	-0.2
COc1cc(/C=N/Nc2nc3ccccc3s2)cc([N+](=O)[O-])c1O	1.7	0.1	70.0*	-0.5
COc1ccc(N2C(=O)c3ccccc3NC2c2ccc(OC)c(COc3ccccn3)c2)cc1 (stereo not drawn)	-8.4	14.4	15.1	-0.2
COc1ccc(Cl)cc1-n1c(N)c(C(N)=O)sc1=S	nt	0.7	37.1*	i
CC(=O)c1ccc(NC(=O)CNc2cc(S(=O)(=O)N3CCOCC3)ccc2N2CCCC2)cc1	-8.6	-1.0	5.5	i
SMILES	CCHF vOTU inh	Mtb FBA inh	GDH-TPI inh	BH1578 lux ind
O=C1/C(=C/c2ccccc2)CN(C(=O)CCN2CCOCC2)C/C1=C\c1ccccc1	-15.3	3.0	37.1*	5.6
COc1ccccc1N(CCC#N)C(=O)CSc1nc(-c2ccccc2)cn1N	-15.5	2.6	6.3	29.4*
Cn1nc(C(F)(F)F)c(-c2cccc(C(F)(F)F)c2)c1NC(=O)c1cccnc1	15.6	2.9	1.5	-0.4
COc1ccc(CCNC(=O)c2cc(=O)c3ccc(C)cc3o2)cc1OC	1.7	5.7	14.0	0.4
Cc1ccccc1C(=O)N/N=C/c1ccc([N+](=O)[O-])s1	15.9	-3.6	28.3	i
Cc1ccc(N2C(=O)CC(NNC(=O)c3cccc(S(=O)(=O)N4CCCC4)c3)C2=O)cc1 (stereo not drawn)	14.1	0.0	-1.5	i
N#C/C(=C(\O)c1cc(Cl)sc1Cl)c1nc2ccccc2[nH]1	6.4	-0.2	38.9*	0.9
CC(=O)Nc1ccc(C2=NN(c3ccccc3)C(c3cccs3)C2)cc1 (stereo not drawn)	-18.0	189.1*	7.3	i

Screens as filed in PubChem.
